HPGD block: qHTS Assay for Inhibitors of HPGD (15-Hydroxyprostaglandin Dehydrogenase); purified HPGD, NADH fluorescence kinetic, PGE2 substrate; 15-hydroxyprostaglandin dehydrogenase [NAD(+)] (Homo sapiens), P15428; actives 4.3% (n = 150,000); Potency, µM, without a hit: at the top dose activity change, negative = inhibition, usual class: inhibitors; note: potency is the fitted concentration of half-maximal effect
Target sequence (P15428 whole entry, looked up): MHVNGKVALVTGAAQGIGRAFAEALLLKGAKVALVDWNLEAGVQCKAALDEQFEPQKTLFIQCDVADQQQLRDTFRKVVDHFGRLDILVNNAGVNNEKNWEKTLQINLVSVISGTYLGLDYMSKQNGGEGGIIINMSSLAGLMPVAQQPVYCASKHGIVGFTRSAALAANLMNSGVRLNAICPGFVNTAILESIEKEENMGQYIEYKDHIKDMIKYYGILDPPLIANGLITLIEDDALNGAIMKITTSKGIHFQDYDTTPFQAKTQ
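20 nM HPGD preincubated 15 min at room temperature with compound in 50 mM Tris-HCl pH 8, 0.01% Tween 20. Started with 1 mM NAD+ and 30 uM prostaglandin E2; NADH fluorescence (360/450 nm) read 5 times over 30-s intervals, last minus first.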
IMPase inh: qHTS Assay for Identifying the Cell-Membrane Permeable IMPase Inhibitors. inhibition (IP1 accumulation), % at 46.1 µM. AID 901, 2007. Inositol monophosphatase 1 (Rattus norvegicus), P97697. 120,000 tested, under 10 active. CHO-M1 cells, IP1 accumulation, HTRF TR-FRET ratio; active = well fitted curve in the direction sought with a large enough effect in the signal ratio, not every such curve was filed as active; inconclusive = small, poorly fitted or top-dose-only effect, or a change in a side signal; inactive = no such curve, though single readings can be large or run the other way; the % refers to the signal ratio;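 note: cells stimulated with carbachol in lithium chloride buffer; plate controls were DMSO basal wells for no effect and reference inhibitor wells for full effect; higher means more IMPase inhibition seen as more IP1 and lower FRET ratio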
Target sequence (P97697 whole entry, looked up): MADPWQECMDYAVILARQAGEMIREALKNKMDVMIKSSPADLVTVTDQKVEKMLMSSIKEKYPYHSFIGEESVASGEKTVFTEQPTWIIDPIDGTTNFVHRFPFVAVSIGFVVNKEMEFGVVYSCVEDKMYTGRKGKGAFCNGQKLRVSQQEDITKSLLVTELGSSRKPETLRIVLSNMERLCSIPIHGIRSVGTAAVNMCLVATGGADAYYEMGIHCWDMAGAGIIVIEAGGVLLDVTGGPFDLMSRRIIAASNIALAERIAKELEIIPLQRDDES
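The IP-One HTRF competitive assay in carbachol-stimulated CHO-M1 cells quantifies cellular IP1. Compounds spanned up to 46 uM final, and activity is expressed as AC50 from concentration-response fits of the ratio and donor data.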
ALDH1A1 block: qHTS Assay for Inhibitors of Aldehyde Dehydrogenase 1 (ALDH1A1) | Aldehyde dehydrogenase 1A1 (Homo sapiens), P00352 | Purified ALDH1A1, NADH fluorescence, propionaldehyde substrate | Potency, µM (series often up to 75.3 µM), for the others: at the top dose activity, negative = inhibition, usual class: inhibitors | actives 7.3% (n = 220,000) | AID 1030, 2008;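 note: potency is the fitted concentration of half-maximal effect; plate controls were no enzyme wells and a reference inhibitor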
An asterisk follows results filed as active; ? = inconclusive; / = no result shown; [ ] = another dose, or the depositor's remark. Shown are actives, neighbours in structure and some others; about 9% of the full set was active somewhere. Unless noted, calls come from the whole dose curve; as a rule, active = well fitted inhibition curve with a large enough effect (not every such curve was filed as active); inconclusive = small, poorly fitted or top-dose-only effect, or another doubt; inactive = no such curve, though single readings can be large or run the other way. Unless noted, % is set by controls: 0 for no effect and ±100 for the full control effect.

SMILES | HPGD block | IMPase inh | ALDH1A1 block
CCOC(=O)c1sc(N2N=C(C)/C(=C\c3ccc(OCC(=O)OC)cc3)C2=O)nc1C | 28.2µM* | -2.6 | 14.1µM*
CC1CCN(C(=O)CN2C(=O)c3ccccc3S2(=O)=O)CC1 | -14.1% | 1.1 | -3.2%
O=C(CSc1nnc(Nc2ccccc2F)s1)Nc1cccc(S(=O)(=O)N2CCCCC2)c1 | -10.0% | / | 22.4µM*
CC1=C(C)CC(c2ccccc2)C(C(=O)c2ccccc2O)C1 (centres undefined) | / | / | -1.3%[13.5 µM]
Cn1c(=O)c2c(nc(N3CCCCCC3)n2CC(=O)c2ccccc2)n(C)c1=O | -11.9% | -5.7 | 4.47µM*
Cc1c(N/N=C(\C#N)C(=O)c2ccc(Cl)cc2)c(=O)n(-c2ccccc2)n1C | 28.2µM* | / | ?
CC1CCN(C(=O)c2ccc3c(c2NCCO)C(=O)c2ccccc2C3=O)CC1 | 22.4µM* | ? | ?
COC(=O)c1ccc(C(NC(=O)OCc2ccccc2)/C(C)=C/[C@@H](C)C(=O)NCc2nc3ccccc3s2)cc1 (some centres undefined) | -7.6% | / | -9.9%
CNc1nc(Oc2ccc(=O)n(C)n2)nc(N2CCOCC2)n1 | -14.3% | 1.8 | -4.6%
O=C(/C=C/c1cccc(Cl)c1)Nc1ncccn1 | -15.8% | -4.0 | -5.9%
NCCC[C@@H](CC(=O)N[C@@H]1CCNC[C@H]1C(=O)N[C@H](CC(=O)N[C@@H](CCC(=O)O)CC(=O)O)Cc1ccccc1)NC(=O)C[C@H](Cc1c[nH]c2ccccc12)NC(=O)[C@@H]1CNCC[C@H]1N | -5.3% | / | 6.4%
CC(OC(=O)C(C)N1C(=O)C2C3C=CC(C4CC34)C2C1=O)C(=O)c1ccccc1 (centres undefined) | -8.2% | / | -1.4%
O=C(CN1CCN(Cc2ccccc2F)C1=O)NCCN1CCOCC1 | -8.0% | -2.4 | -11.2%
Oc1c(Cl)ccc(Cl)c1Cl | -9.1% | / | -5.2%
CC(C)CCCC(C)C1CCC2C3C(=O)C=C4CC(O)CC[C@@]4(C)C3CC[C@@]12C (some centres undefined) | -9.6% | / | -5.6%
CN(C)c1ccc(N/C=C/C(=O)c2ccc(F)cc2)cc1 | -7.1% | 21.7 | -2.7%
CCOC(=O)c1c(NC(N)=O)sc(C)c1C | -5.5% | -3.4 | -11.6%
CC(=O)c1ccc(Oc2cc(-c3ccccc3)nc(-c3ccccc3)n2)cc1 | -11.2% | / | -0.2%
O=C(c1cccc(C(F)(F)F)c1)N1CCN(c2cc(=O)[nH]nc2-c2ccccc2)CC1 | 23.1% | 3.7 | 2.99µM*
COc1cc(CNc2cccc(C(=O)O)c2)cc(Br)c1OCC(=O)NC(C)(C)C | ? | / | 2.6%
Cc1cccc(NC(=O)Cn2c(O)c(N=NC(=O)c3ccncc3)c3ccccc32)c1 | / | / | 12.6µM*
CCOc1cc2c3c(c1)C1(OCCO1)C(=O)N3C(C)(C)CC2C (centres undefined) | -8.0% | 6.3 | ?
CCNc1ccc(Br)cc(C(=O)/C=C/c2ccc3c(c2)OCO3)c1=O | ? | 0.2 | 17.8µM*
C/C(CCN1CCCc2nc(C)c(C)cc21)=N\OC[C@@H](C)[C@H](OCc1ccccc1)C(C)C | / | / | -10.0%[13.5 µM]
O=C(CN1CCCCC1)NCC1(c2ccccc2)CCCC1 | / | / | -4.4%
SMILES | HPGD block | IMPase inh | ALDH1A1 block
COC(=O)C1CSc2[nH]c(=O)sc2C1c1ccc(OC)c(OC)c1 (centres undefined) | 3.4% | -18.7 | 7.94µM*
COc1ccc(CNC(=O)[C@H]2C[C@@H]2[C@H](NP(=O)(c2ccccc2)c2ccccc2)c2ccccc2)cc1OC | -6.6% | / | -12.4%
CC(/C=C/c1ccccc1F)=N\NC(=O)c1cccc(F)c1 | / | / | 0.5%
O=C(CSc1ccc(Cl)cc1)Nn1cnnc1 | -10.6% | -3.8 | 7.0%
COc1ccc(N(CC(=O)NCCSCc2c(F)cccc2Cl)S(C)(=O)=O)cc1OC | -5.3% | -0.4 | -5.4%
COCc1nnc(NC(=O)c2cc(OC)c(OC)c(OC)c2)s1 | / | -2.8 | /
Cn1c(Oc2ccc(F)cc2)nc2c1c(=O)n(Cc1ccccc1Cl)c(=O)n2C | / | 18.9 | /
CC1CC(C)CN(C(=O)COC(=O)c2cc3ccccc3cc2O)C1 (centres undefined) | -23.4% | 16.3 | -6.5%
Cc1ccc(NC2=C(Cl)C(=O)c3ccccc3C2=O)cc1 | / | -6.1 | 4.3%
Cc1ccc(/C=N/n2c(C3CCCCC3)n[nH]c2=S)o1 | 28.2µM* | / | ?
O=C(COC(=O)c1cnc(Cl)c(Cl)c1)NCCC1=CCCCC1 | / | / | 12.6µM*
COCCNC(=O)/C(C#N)=C/C=C/c1ccccc1 | / | / | -2.7%
O=C(CSc1c2c(nc3cc(Cl)ccc13)CCCC2)NCCN1CCOCC1 | / | / | 0.1%
CC(C)(C)C1=CC(=Nc2ccccc2N)C=C(C(C)(C)C)C1=O | 2.0% | / | 5.0%
COCCN1C(=O)/C(=C/c2ccc(OCc3ccc(C(=O)O)cc3)c(OC)c2)SC1=Nc1ccccc1 | -8.3% | / | 1.12µM*
Cc1c(Cl)c([N+](=O)[O-])nn1CC(=O)Nc1ccc2c(c1)OCO2 | -7.0% | / | -3.7%
NCCCCCc1cnc[nH]1 | -3.9% | / | 2.8%
CC1=C(C(=O)Nc2ccccc2)C(c2ccco2)C(C#N)=C(SCc2ccccc2)N1 (centres undefined) | ? | 9.7 | ?
CCNc1nc2c(c(=O)n(Cc3ccccc3)c(=O)n2C)n1Cc1ccccc1 | -7.1% | 0.0 | -11.6%
Cc1ccccc1CSCC(=O)NCc1ccco1 | 11.2µM* | / | 15.8µM*
CC(C)CC(=O)NCCCCc1ccccc1 | 15.8µM* | / | ?
CCOC(=O)c1c(N)n(-c2ccc(Cl)c(Cl)c2)c2nc3ccccc3nc12 | / | 18.6 | /
O=C(NNc1cccc(Cl)n1)Nc1ccccc1 | -11.8% | 2.5 | ?
CS(=O)(=O)N1CCC(C(=O)N2CCN(c3ccccc3F)CC2)CC1 | / | / | 8.1%
CNC(=O)C(=O)NCC1OCCCN1S(=O)(=O)c1cccs1 (centres undefined) | -2.4% | / | ?
SMILES | HPGD block | IMPase inh | ALDH1A1 block
CN1CCN(C(=S)c2ccc(N(C)C)cc2)CC1 | 15.8µM* | -0.5 | 28.2µM*
COc1cc([N+](=O)[O-])ccc1NC(=O)Cc1ccccc1 | / | / | -2.7%
Cc1cc(C(=O)CN2CCCC(C)C2)c(C)n1-c1ccc(F)cc1 (centres undefined) | ? | 1.9 | 0.7%
CCn1c(/C=C/N(C(C)=O)c2ccccc2)[n+](CC)c2ccc(Cl)cc21 | -1.4% | 2.9 | 2.3%
O=C(O)/C=C/C(=O)Nc1ccccc1SC(F)(F)C(F)(F)C(F)(F)F | / | / | -7.2%
CCC(C)NC(=O)CN1C(=O)NC2(CCc3ccccc3C2)C1=O (centres undefined) | / | / | 1.7%
CN(C)c1ccc(NC(=O)CSc2nc3ccccc3c(=O)n2C2CCCCC2)cc1 | -18.3% | 7.3 | 7.08µM*
CCCCOC(=O)/C(C#N)=C\c1ccc(-c2ccc(Cl)cc2)o1 | / | 4.3 | /
CCN1c2ccccc2NC2C1C(C(C)=O)C(=O)N2c1ccc(Cl)cc1 (centres undefined) | -13.1% | 10.1 | 14.1µM*
CCn1c(O)c(N=NC(=O)CNc2cccc(C)c2)c2ccccc21 | -10.8% | / | 28.2µM*
OCC1(Cc2ccccc2)CCN(CCCC2CCCC2)CC1 | / | / | -0.9%
C/C(NC1CCCC1)=C(/C#N)C(N)=O | -21.2% | -2.3 | 10.4%
O=C1OC(NC(=O)c2ccccc2)C(n2cc(CO)nn2)=C1Cl (centres undefined) | 22.4µM* | 2.1 | 12.6µM*
CC1(C)C=C(c2ccc(C=O)s2)CC(C)(C)N1C=O | -18.5% | / | ?
CCCn1c(C)cc(C(=O)COc2ccc(-c3nnco3)cc2)c1C | / | / | 5.6%
Cc1ccc(S(=O)(=O)NNC(=O)NC23CC4CC(CC(C4)C2)C3)cc1 | 1.5% | / | -5.4%
N#CCCCSc1nnc(-c2ccccn2)o1 | -6.9% | 5.9 | ?
COCOc1c2c(c(OCOC)c3c(OCOC)cccc13)/C(=N/N[S+](=O)([O-])c1ccc(C)cc1)C1=C2CCCC1 | -24.4% | / | -10.2%

Screening data deposited in PubChem BioAssay by National Center for Advancing Translational Sciences (NCATS).
